MITF inh: blocks human microphthalmia-associated transcription factor; O75030; AlphaScreen MITF homodimerization, bead proximity signal; inhibition, % at 2.6 µM; hit rate 0.91% among 650,000; in the data active means inhibition above about 50%
GPR151 activ: activates the human receptor GPR151 | Q8TDV0 | PathHunter beta-arrestin GPR151 cells, luminescence | activation, % at 11.2 µM | hit rate 1% among 650,000 | AID 1508602; in the data active means activation above about 4.9%
Target sequence (Q8TDV0 whole entry, looked up): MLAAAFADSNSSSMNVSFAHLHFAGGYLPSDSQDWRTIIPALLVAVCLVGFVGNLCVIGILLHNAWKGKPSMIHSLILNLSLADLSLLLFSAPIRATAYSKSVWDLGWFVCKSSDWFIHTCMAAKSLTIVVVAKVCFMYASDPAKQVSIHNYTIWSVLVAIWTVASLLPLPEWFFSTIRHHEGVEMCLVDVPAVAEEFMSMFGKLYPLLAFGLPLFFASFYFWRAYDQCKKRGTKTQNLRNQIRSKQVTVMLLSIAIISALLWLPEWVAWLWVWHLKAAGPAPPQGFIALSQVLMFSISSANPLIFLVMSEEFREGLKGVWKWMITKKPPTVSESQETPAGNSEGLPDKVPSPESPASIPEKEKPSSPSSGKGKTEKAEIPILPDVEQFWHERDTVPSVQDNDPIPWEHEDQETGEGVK
FBW7 act: activators of human E3 ligase FBW7; Q969H0; AlphaScreen FBW7–phospho-cyclin E peptide binding, activator screen; normalized activity (activation), % at 26.1 µM; hit rate 0.13% among 650,000; AID 1259310; in the data active means normalized activity above about 1.9%;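 further: purified mutant Fbw7 with reduced substrate affinity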
TEAD-YAP inh: TEAD-YAP interaction inhibition. inhibition, % at 9.12 µM. HEK-TIYL cells, TEAD-Gal4/YAP UAS-luciferase luminescence. AID 1259422. hit rate 1.4% among 640,000; in the data active means inhibition above about 32%
MITF confirm: confirmation of human MITF inhibitors; hit rate 16% among 4,700; shares compounds with MITF inh; inhibition, % at 2.6 µM; AlphaScreen MITF homodimerization, biotin/His-MITF beads;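 active means inhibition above a cutoff derived from the DMSO control wells, cut at about 28% in these data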;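 further: inhibitors lower the bead chemiluminescence by keeping MITF from dimerizing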
AlphaScreen intf2: optically interferes with AlphaScreen signal | shares compounds with MITF inh | LysRS AlphaScreen counterscreen, signal interference, triplicate | inhibition, % at 2.6 µM | hit rate 7.6% among 4,700;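 active means inhibition above a cutoff derived from the DMSO control wells, cut at about 30% in these data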
Each line names hits and unclear results; the compound was inactive in the other large screens (follow-up assays come after a bar, where shown). The list is not random: actives were taken first. Their share in the collection is about 3.5%.

O=C1CS/C(=N\N=C\c2ccc([N+](=O)[O-])cc2)N1c1ccc(O)cc1	none
CC(C)CC(=O)N1CCN(Cc2ccco2)CC1	MITF inh 58 | MITF confirm inactive | AlphaScreen intf2 inactive
CCOC(=O)/C=C1\NC(c2ccccc2)=C(c2ccccc2)C1=O	MITF inh 56 | MITF confirm inactive | AlphaScreen intf2 inactive
C=CCNC(=O)/C(=C\c1ccc([N+](=O)[O-])cc1)NC(=O)c1ccco1	none
Cc1[nH]c(-c2ccc(F)cc2)cc1C(=O)N1CCCC1	none
N#C/C(=C\c1cn(Cc2ccc(Cl)cc2Cl)c2ccccc12)c1nc2ccccc2n1Cc1ccc(Cl)cc1	none
Nc1cc(Oc2ccc(O)c(N)c2)ccc1O	MITF inh 111 | MITF confirm 117 | AlphaScreen intf2 78
CC1(c2cc(C(F)(F)F)n3nc(C(=O)N4CCC(c5ccncc5)CC4)cc3n2)CC1	MITF inh 56 | MITF confirm inactive | AlphaScreen intf2 inactive
OC(COCc1ccc(Cl)cc1)CN1CCN(CC2CCCO2)CC1 (stereo unspecified)	MITF inh 67.6 | MITF confirm inactive | AlphaScreen intf2 inactive
CC(C)(c1ccc(O)c(N)c1)c1ccc(O)c(N)c1	MITF inh 74 | MITF confirm inactive | AlphaScreen intf2 33
CCOCCCNC(=O)c1ccc2nc(-c3ccco3)c(-c3ccco3)nc2c1	none
CCN1CCN(CC(O)COC(c2ccccc2)c2ccccc2C)CC1 (stereo unspecified)	MITF inh 88 | MITF confirm inactive | AlphaScreen intf2 inactive
O=C(c1sccc1-n1cccc1)N1CCCC1	none
COc1cc(S(=O)(=O)N2CCN=C2C)ccc1Br	none
Cc1ccccc1OCCOCCN1CCN(C)CC1	MITF inh 73.2 | MITF confirm inactive | AlphaScreen intf2 inactive
CC(=O)c1ccc(-c2nc(-c3cccc(NS(C)(=O)=O)c3)cnc2N)cc1	none
CN(C)c1ccc(/C=N/NC(=O)c2ccn(C)n2)cc1	none
Cc1ccc(CN2CCCC(C(=O)N3CCCCCC3)C2)cc1 (stereo unspecified)	MITF inh 64 | MITF confirm inactive | AlphaScreen intf2 inactive
Cc1cccc(NC(=O)CSc2nnc3sc4ccccc4n23)c1C	none
COc1ccc(N(CC(=O)NC2CCCC2)S(C)(=O)=O)c(OC)c1	none
COc1ccc(N/C(=C\C(=O)C(=O)OC(C)C)c2ccccc2)cc1	none
Oc1ccc(CNc2cccc(Cl)c2)c2cccnc12	MITF inh 52 | MITF confirm 107 | AlphaScreen intf2 100
CCC(C(=O)Nc1cccc(Cl)c1)N1C(=O)C2(OCCCO2)c2ccccc21 (stereo unspecified)	none
Brc1cccc(OCCCn2ccnc2)c1	MITF inh 65 | MITF confirm inactive | AlphaScreen intf2 inactive
COc1ccc(CNC(=O)c2cnn3c2NC(c2ccc4c(c2)OCO4)CC3C(F)(F)F)cc1 (stereo unspecified)	MITF inh 68 | MITF confirm inactive | AlphaScreen intf2 inactive
c1ccc(-c2cc(N3CCC4(CC3)OCCO4)nc(-c3ccccn3)n2)nc1	MITF inh 114, TEAD-YAP inh 68 | MITF confirm 116 | AlphaScreen intf2 100
CC(=O)Nc1ccc(-c2ccncc2-c2ccc(S(N)(=O)=O)cc2)cc1	MITF inh 54.5 | MITF confirm 46.6 | AlphaScreen intf2 38.4
Cc1ccc(-c2nc3cc(NC(=O)c4cccnc4)ccc3o2)cc1C	MITF inh 63 | MITF confirm inactive | AlphaScreen intf2 inactive
CCOC(=O)C1=C(N)n2c(s/c(=C/c3ccccc3)c2=O)=C(C(=O)OCC)C1c1ccccc1 (stereo unspecified)	none
O=c1nc(N/N=C/c2ccccc2Cl)cn[nH]1	none
Fc1cccc(CN2CCN(C3CCCCC3)CC2)c1	MITF inh 72.3 | MITF confirm inactive | AlphaScreen intf2 inactive
CCCCCOc1ccc(NC(=O)C(=O)NCCN2CCN(C(=O)c3ccc(Br)cc3)CC2)cc1	none
COC(=O)c1ccccc1NC(=O)CN(c1ccccc1Cl)S(C)(=O)=O	none
c1ccc(Oc2cccc(CN3CCN(Cc4ccncc4)CC3)c2)cc1	MITF inh 69.4 | MITF confirm inactive | AlphaScreen intf2 inactive
FC(F)(F)c1cccc(CNc2nc(-c3ccccc3)nc3nc[nH]c23)c1	none
Cc1cc(C)c2nc3c(cc2c1)CN(Cc1ccco1)C(=O)CO3	none
COc1ccc(Cl)cc1NC(=O)/C(=C/c1cccc([N+](=O)[O-])c1)NC(=O)c1cc(Cl)ccc1OC	none
Cc1[nH]n(-c2ccccc2)c(=O)c1C(c1ccccc1F)c1c(C)[nH]n(-c2ccccc2)c1=O	none
COc1ccc(OC)c(CN2CCN(CC3CC=CCC3)CC2)c1 (stereo unspecified)	MITF inh 54 | MITF confirm inactive | AlphaScreen intf2 inactive
O=C(O)C1CC(O)CN1S(=O)(=O)c1ccc(Cl)c(Cl)c1 (stereo unspecified)	MITF inh 65 | MITF confirm inactive | AlphaScreen intf2 inactive
CCC(Sc1nnc2c3ccccc3n(C)c2n1)C(=O)Nc1ccc(Cl)cn1 (stereo unspecified)	none
COc1ccc(C(=O)Nc2cccc3ccccc23)cc1OC	none
CCc1nc(SCC(=O)c2ccc(OC)cc2)n[nH]1	MITF inh 51 | MITF confirm inactive | AlphaScreen intf2 inactive
Cc1cc(=O)oc2c(CNCCC(=O)O)c(O)ccc12	none
CN(C)C=Nc1cc2c(cc1[N+](=O)[O-])OCCO2	MITF inh 51 | MITF confirm inactive | AlphaScreen intf2 inactive
O=C1CSC(=O)N1CC(O)COc1cccc2ccccc12 (stereo unspecified)	MITF inh 89 | MITF confirm inactive | AlphaScreen intf2 inactive
Cc1ccc(CN(CC(=O)O)S(=O)(=O)c2ccc(Cl)cc2)cc1	none
CN(C)S(=O)(=O)c1cccc(NC(=O)COC(=O)Cn2nnc(-c3ccccc3)n2)c1	none
C=CCc1cc(C)ccc1OCCCCN1CCOCC1	MITF inh 56 | MITF confirm inactive | AlphaScreen intf2 inactive
O=C(COc1ccc(Br)cc1Cl)N1CCCCC1	none
CCC(C)(C)n1nnnc1CN1CCC(n2cnc3cccnc32)CC1	none
Cc1ccc(S(=O)(=O)CCc2nnc(NC(=O)c3ccccc3Cl)s2)cc1C	none
CC1CN(C2CCN(Cc3ccccc3[N+](=O)[O-])CC2)CC(C)O1 (stereo unspecified)	MITF inh 66 | MITF confirm inactive | AlphaScreen intf2 inactive
CCCS(=O)(=O)N1CCN(Cc2ccc(OCc3ccccc3)c(OC)c2)CC1	MITF inh 64.3 | MITF confirm inactive | AlphaScreen intf2 inactive
Cc1c(Cl)cccc1-n1c(SCc2cccc(F)c2)nc2[nH]ncc2c1=O	none
Cc1cccc(CN2CCC(C3(CCC(C)C)NC(=O)NC3=O)CC2)c1 (stereo unspecified)	none
COc1cc2cc(C#N)c(SCC(=O)NCc3cccs3)nc2cc1OC	none
COc1ccc(Br)cc1C(=O)N/N=C/c1ccccc1F	MITF inh 66.8 | MITF confirm inactive | AlphaScreen intf2 inactive
